PubChem BioAssay AID1159580 (chemical genetic matrix, 2015)
The campaign covered roughly 5,500 compounds. About 2,000 (36%) were called active. About 18% were inconclusive and are not listed. Rule as the data show it: active = normalized growth mostly below about 0.91 (no sharp cut-off); inconclusive = no clear call, values can overlap the other calls; inactive = mostly above about 0.92. Some of the results follow.

Assay: chemical genetic growth profiling, strain panel (AID 1159580);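 also: tested at 20 µM; growth read once vehicle control cultures reached saturation at 30 °C; 1 = growth at the plate median or of vehicle wells; lower values mean less growth of the strain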
Conditions: S. cerevisiae deletion strains, growth OD

Measured: normalized growth

CC(C)(Oc1ccc(C2CC2(Cl)Cl)cc1)C(=O)O (configuration not stated)
inactive: locus YAL021C, strain ccr4, hits give low values 1 | locus YAL026C, strain drs2, hits give low values 1 | locus YAL030W, strain snc1, hits give low values 1 | locus YAL040C, strain CLN3, hits give low values 0.988 | locus YBL061C, strain skt5, hits give low values 0.997 | locus YBR009C, strain hhf1, hits give low values 0.995 | locus YBR023C, strain chs3, hits give low values 0.992 | locus YBR171W, strain sec66, hits give low values 0.996 | locus YBR231C, strain swc5, hits give low values 0.997 | locus YBR279W, strain paf1, hits give low values 1.02 | locus YCL011C, strain gbp2, hits give low values 1.01 | locus YCL016C, strain dcc1, hits give low values 0.992 | locus YCL061C, strain MRC1 (second series), hits give low values 0.988 | locus YCL061C, strain MRC1, hits give low values 0.99 | locus YCL069W, strain vba3, hits give low values 1.01 | locus YCR088W, strain abp1, hits give low values 0.997 | locus YDL005C, strain med2, hits give low values 0.998 | locus YDL040C, strain nat1, hits give low values 1 | locus YDR001C, strain nth1, hits give low values 1.01 | locus YDR069C, strain doa4, hits give low values 1 | locus YDR137W, strain rgp1, hits give low values 0.964 | locus YDR159W, strain sac3, hits give low values 0.997 | locus YDR195W, strain ref2 0.989 | locus YDR297W, strain sur2, hits give low values 0.998 | locus YDR334W, strain swr1, hits give low values 1 | locus YDR335W, strain msn5, hits give low values 1 | locus YDR392W, strain spt3, hits give low values 0.944 | locus YEL003W, strain gim4, hits give low values 1.02 | locus YEL037C, strain rad23, hits give low values 1.01 | locus YEL061C, strain CIN8 (second series), hits give low values 1.01 | locus YER002W, strain NOP16, hits give low values 0.962 | locus YER015W, strain faa2, hits give low values 0.994 | locus YER016W, strain bim1, hits give low values 1 | locus YER111C, strain swi4, hits give low values 0.998 | locus YER155C, strain BEM2 (second series), hits give low values 1 | locus YFR010W, strain ubp6, hits give low values 0.99 | locus YGL167C, strain pmr1, hits give low values 0.998 | locus YGL173C, strain kem1, hits give low values 1 | locus YGL227W, strain vid30, hits give low values 1 | locus YGL240W, strain doc1, hits give low values 1 | locus YGL253W, strain hxk2, hits give low values 1.01 | locus YHR013C, strain ard1, hits give low values 0.973 | locus YHR027C, strain rpn1, hits give low values 0.995 | locus YHR142W, strain chs7, hits give low values 1 | locus YJL092W, strain hpr5, hits give low values 1.01 | locus YJL095W, strain BCK1 (second series), hits give low values 0.997 | locus YJL115W, strain asf1, hits give low values 0.999 | locus YJL129C, strain trk1, hits give low values 0.987 | locus YJL154C, strain vps35, hits give low values 1.01 | locus YJL164C, strain tpk1, hits give low values 1 | locus YJL166W, strain qcr8, hits give low values 0.985 | locus YJL187C, strain SWE1, hits give low values 0.992 | locus YKL160W, strain elf1, hits give low values 0.978 | locus YKR026C, strain gcn3, hits give low values 0.997 | locus YKR091W, strain srl3, hits give low values 1 | locus YLL001W, strain dnm1, hits give low values 0.968 | locus YLL026W, hits give low values 1 | locus YLL041C, strain sdh2, hits give low values 1.01 | locus YLR027C, strain aat2, hits give low values 0.998 | locus YLR221C, strain rsa3, hits give low values 0.994 | locus YLR258W, strain gsy2, hits give low values 1 | locus YLR262C, strain YPT6 (second series), hits give low values 0.981 | locus YLR320W, strain mms22, hits give low values 0.976 | locus YLR342W, strain FKS1, hits give low values 1 | locus YLR357W, strain rsc2, hits give low values 1.01 | locus YLR370C, strain arc18, hits give low values 1 | locus YLR384C, strain iki3, hits give low values 1 | locus YML120C, strain ndi1, hits give low values 0.985 | locus YMR058W, strain fet3, hits give low values 1 | locus YMR125W, strain sto1, hits give low values 0.996 | locus YMR129W, hits give low values 0.996 | locus YMR205C, strain PFK2, hits give low values 0.973 | locus YMR231W, strain pep5, hits give low values 1 | locus YNL071W, strain lat1, hits give low values 0.998 | locus YNL153C, strain GIM3, hits give low values 1.01 | locus YNL175C, strain NOP13, hits give low values 0.98 | locus YNL197C, strain WHI3, hits give low values 1.08 | locus YNL209W, strain ssb2, hits give low values 1 | locus YNL224C, strain SQS1, hits give low values 0.99 | locus YNL248C, strain rpa49, hits give low values 1 | locus YNL322C, strain KRE1 (second series), hits give low values 0.984 | locus YNR049C, strain mso1, hits give low values 1 | locus YOR001W, strain rrp6, hits give low values 1.02 | locus YOR070C, strain gyp1, hits give low values 0.998 | locus YOR080W, strain dia2, hits give low values 0.988 | locus YOR083W, strain WHI5 (second series), hits give low values 1.01 | locus YOR083W, strain WHI5, hits give low values 0.977 | locus YOR106W, strain vam3, hits give low values 0.972 | locus YOR265W, strain rbl2, hits give low values 1 | locus YOR270C, strain vph1, hits give low values 0.99 | locus YOR290C, strain snf2, hits give low values 1.01 | locus YPL051W, strain arl3, hits give low values 0.994 | locus YPL078C, strain atp4, hits give low values 0.993 | locus YPL106C, strain sse1, hits give low values 0.951 | locus YPL240C, strain hsp82, hits give low values 1.01 | locus YPL241C, strain CIN2, hits give low values 0.984

O=[N+]([O-])c1ccc(Sc2ssc(=S)c2-c2ccccc2)nc1
active: locus YDL214C, strain PRR2, hits give low values 0.521 | locus YDR477W, strain SNF1, hits give low values 0.651 | locus YER123W, strain YCK3, hits give low values 0.338 | locus YER133W, strain GLC7, hits give low values 0.512 | locus YFR019W, strain FAB1, hits give low values 0.546 | locus YGR040W, strain KSS1, hits give low values 0.673 | locus YGR052W, strain FMP48, hits give low values 0.449 | locus YHR030C, strain SLT2, hits give low values 0.159 | locus YHR079C, strain IRE1, hits give low values 0.247 | locus YHR082C, strain KSP1, hits give low values 0.471 | locus YJL095W, strain BCK1, hits give low values 0.175 | locus YJL157C, strain FAR1, hits give low values 0.485 | locus YJR066W, strain TOR1 (second series), hits give low values 0.312 | locus YJR066W, strain TOR1, hits give low values 0.327 | locus YKL067W, strain YNK1, hits give low values 0.61 | locus YKL203C, strain TOR2, hits give low values 0.674 | locus YLR113W, strain HOG1, hits give low values 0.362 | locus YLR133W, strain CKI1, hits give low values 0.626 | locus YML070W, strain DAK1, hits give low values 0.371 | locus YMR205C, strain PFK2 (second series), hits give low values 0.722 | locus YNL020C, strain ARK1, hits give low values 0.624 | locus YNL183C, strain NPR1, hits give low values 0.256 | locus YNL307C, strain MCK1 (second series), hits give low values 0.633 | locus YOL136C, strain PFK27, hits give low values 0.376 | locus YOR061W, strain CKA2, hits give low values 0.664 | locus YOR231W, strain MKK1, hits give low values 0.229 | locus YPL031C, strain PHO85, hits give low values 0.57 | locus YPL153C, strain RAD53, hits give low values 0.537 | locus YPL204W, strain HRR25, hits give low values 0.422 | locus YPL256C, strain CLN2, hits give low values 0.3
inactive: locus YAR019C, strain CDC15, hits give low values 0.922 | locus YBL105C, strain PKC1, hits give low values 0.946 | locus YBR135W, strain CKS1, hits give low values 0.943 | locus YBR136W, strain MEC1, hits give low values 0.952 | locus YBR160W, strain CDC28, hits give low values 0.947 | locus YDL017W, strain CDC7, hits give low values 0.954 | locus YDL028C, strain MPS1, hits give low values 0.953 | locus YDL101C, strain DUN1, hits give low values 0.961 | locus YDL108W, strain KIN28, hits give low values 0.953 | locus YDL132W, strain cdc53, hits give low values 0.956 | locus YDR052C, strain DBF4, hits give low values 0.968 | locus YDR054C, strain cdc34, hits give low values 0.918 | locus YDR226W, strain ADK1, hits give low values 1.01 | locus YFL009W, strain cdc4, hits give low values 0.948 | locus YFL029C, strain CAK1, hits give low values 0.922 | locus YFR003C, strain YPI1, hits give low values 0.958 | locus YFR028C, strain CDC14, hits give low values 0.97 | locus YGR092W, strain DBF2, hits give low values 0.617 | locus YHR205W, strain SCH9, hits give low values 0.782 | locus YIL147C, strain SLN1, hits give low values 0.956 | locus YJL128C, strain PBS2, hits give low values 1.05 | locus YJR016C, strain ILV3, hits give low values 0.951 | locus YKL048C, strain ELM1, hits give low values 0.843 | locus YKL101W, strain HSL1, hits give low values 0.791 | locus YKL193C, strain SDS22, hits give low values 0.933 | locus YLR403W, strain SFP1, hits give low values 0.703 | locus YMR001C, strain CDC5, hits give low values 0.932 | locus YMR277W, strain FCP1, hits give low values 0.961 | locus YNL006W, strain LST8, hits give low values 0.942 | locus YNL161W, strain CBK1, hits give low values 0.929 | locus YNL207W, strain RIO2, hits give low values 0.944 | locus YNL222W, strain SSU72, hits give low values 0.934 | locus YOL078W, strain AVO1, hits give low values 0.928 | locus YOR119C, strain RIO1, hits give low values 0.728 | locus YOR329C, strain SCD5, hits give low values 0.945 | locus YPL209C, strain IPL1, hits give low values 0.945 | locus YPR025C, strain CCL1, hits give low values 0.944 | locus YPR106W, strain ISR1, hits give low values 0.999 | locus YPR111W, strain DBF20, hits give low values 0.994 | strain NNK1, hits give low values 0.956 | strain TSCII, hits give low values 0.917
